This is an account of results in PubChem BioAssay (EPA / NIEHS).

Read-out in assay [1]: C-C motif chemokine 2 (Homo sapiens) (UniProt P13500)
In words: BSK_KF3CT_MCP1: BioMAP Diversity Plus: KF3CT Assay for Monocyte Chemoattractant Protein 1 (MCP1/CCL2) Biomarker Activity (AID 2283073). To be noted: primary human keratinocytes with fibroblasts; actives raise or lower the signal. An outline of the steps: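 Biomarker MCP-1 is measured by ELISA in primary human keratinocytes co-cultured with foreskin fibroblasts, 24 h after chemical treatment; DMSO serves as the negative control and activity baseline.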

Read-out in assay [2]: Matrix Metallopeptidase 9 (MMP9), MMP9 (gene 4318)
In words: BSK_KF3CT_MMP9: BioMAP Diversity Plus: KF3CT Assay for Matrix Metallopeptidase 9 (MMP9) Biomarker Activity (AID 2283074). To be noted: primary human keratinocytes with fibroblasts; actives raise or lower the signal. Summed up:
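Human keratinocyte and foreskin fibroblast co-culture exposed to chemicals for 24 h; MMP9 biomarker measured by ELISA, bidirectional fitting relative to DMSO; cytotoxicity tracked by SRB total protein staining in parallel cultures.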

Read-out in assay [3]: urokinase plasminogen activator (uPA), PLAU (gene 5328)
In words: BSK_KF3CT_uPA: BioMAP Diversity Plus: KF3CT Assay for urokinase plasminogen activator (uPA) Biomarker Activity (AID 2283075). Conditions: primary human keratinocytes with fibroblasts; actives raise or lower the signal. Summed up: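 Primary human keratinocyte/foreskin fibroblast co-culture exposed to chemical; uPA measured by ELISA at 24 h. Bidirectional fit versus DMSO, with parallel SRB total-protein staining for cytotoxicity.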

Read-out in assay [4]: CD40, CD40 (gene 958)
In words: BSK_LPS_CD40: BioMAP Diversity Plus: LPS Assay for CD40 Biomarker Activity (AID 2283076). Conditions: primary human HUVEC with PBMC; actives raise or lower the signal. An outline of the steps: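 Using a multiplexed primary human co-culture (umbilical vein endothelium plus PBMC), CD40 was read by ELISA 24 h after dosing, with cytotoxicity tracked by sulforhodamine B staining of parallel cultures and activity fitted bidirectionally versus DMSO.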

Read-out in assay [5]: E-selectin (Homo sapiens) (UniProt P16581)
In words: BSK_LPS_Eselectin: BioMAP Diversity Plus: LPS Assay for Eselectin Biomarker Activity (AID 2283077). To be noted: primary human HUVEC with PBMC; actives raise or lower the signal. Summed up:
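Dose chemical onto LPS-driven HUVEC/PBMC co-culture; after 24 h, run ELISA for E-selectin; fit up- and down-going responses relative to DMSO control.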

Read-out in assay [6]: Interleukin-8 (IL8), CXCL8 (gene 3576)
In words: BSK_LPS_IL8: BioMAP Diversity Plus: LPS Assay for Interleukin-8 (IL8) Biomarker Activity (AID 2283078). To be noted: primary human HUVEC with PBMC; actives raise or lower the signal. An outline of the steps: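 In this LPS system, chemical-treated human umbilical vein endothelium/PBMC co-cultures were harvested at 24 h for IL-8 ELISA.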

Assay [7] is described as follows: BSK_LPS_SRB: Viability Assessment in the BioMAP Diversity Plus: LPS Assay (AID 2283079).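 Also: total protein by sulforhodamine B absorbance as a cytotoxicity measure; measured one day after compound addition; fitted in both directions against DMSO so loss or gain of signal counts.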 Conditions: primary human HUVEC with PBMC. An outline of the steps: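 Cytotoxicity endpoint in human endothelial–PBMC co-culture: 24 h exposure, then SRB (0.1%) staining, 560 nm read.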
Read-out in assay [8]: Interleukin-1 alpha (IL1a), IL1A (gene 3552)
In words: BSK_LPS_IL1a: BioMAP Diversity Plus: LPS Assay for Interleukin-1 alpha (IL1a) Biomarker Activity (AID 2283080). Conditions: primary human HUVEC with PBMC; actives raise or lower the signal. An outline of the steps: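 Primary human HUVEC and PBMC co-culture stimulated with LPS is dosed and harvested at 24 h. Both increases and decreases in ELISA-measured IL-1a are scored relative to DMSO.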

Read-out in assay [9]: Monocyte Chemoattractant Protein-1 (MCP1), CCL2 (gene 6347)
In words: BSK_LPS_MCP1: BioMAP Diversity Plus: LPS Assay for Monocyte Chemoattractant Protein-1 (MCP1) Biomarker Activity (AID 2283081).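 As to AC50: secreted MCP-1 protein quantified by ELISA in culture supernatant.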 To be noted: primary human HUVEC with PBMC; actives raise or lower the signal. Summed up: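 Values derive from bidirectional fitting against DMSO of ELISA-measured MCP-1 in a human primary endothelial and mononuclear cell co-culture, 24 h after chemical addition under LPS activation.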

Assay [10] can be described thus: BSK_LPS_PGE2: BioMAP Diversity Plus: LPS Assay for Prostaglandin E2 (PGE2) Biomarker Activity (AID 2283082). To be noted: primary human HUVEC with PBMC; actives raise or lower the signal. An outline of the steps: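 HUVEC plus human PBMC co-culture stimulated with LPS; secreted PGE2 quantified by ELISA 24 h after chemical dosing. Activity fitted bidirectionally against DMSO baseline; parallel SRB staining (0.1% SRB after 10% TCA fixation, 560 nm) flags overt cytotoxicity.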

Read-out in assay [11]: Macrophage colony-stimulating factor (MCSF), CSF1 (gene 1435)
In words: BSK_LPS_MCSF: BioMAP Diversity Plus: LPS Assay for Macrophage colony-stimulating factor (MCSF) Biomarker Activity (AID 2283083). To be noted: primary human HUVEC with PBMC; actives raise or lower the signal. Summed up:
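Bidirectional fit versus DMSO of ELISA-measured M-CSF in co-cultured human umbilical vein endothelial cells and PBMC, sampled 24 h after dosing.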

Read-out in assay [12]: Tissue Factor, F3 (gene 2152)
In words: BSK_LPS_TissueFactor: BioMAP Diversity Plus: LPS Assay for Tissue Factor Biomarker Activity (AID 2283084). Conditions: primary human HUVEC with PBMC; actives raise or lower the signal. An outline of the steps: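 Read-out: CD142 ELISA, 24 h. System: LPS-driven human endothelial/PBMC co-culture. Analysis: up- or down-signal fitted against DMSO.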

Read-out in assay [13]: Tumor necrosis factor (Homo sapiens) (UniProt P01375)
In words: BSK_LPS_TNFa: BioMAP Diversity Plus: LPS Assay for Tumour Necrosis Factor alpha (TNFa) Biomarker Activity (AID 2283085). To be noted: primary human HUVEC with PBMC; actives raise or lower the signal. Summed up: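 Human umbilical vein endothelial cells co-cultured with PBMC and stimulated with LPS. TNFa was measured by ELISA 24 h after chemical dosing, fitted bidirectionally relative to DMSO.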

Read-out in assay [14]: Vascular cell adhesion molecule 1 (VCAM1), VCAM1 (gene 7412)
In words: BSK_LPS_VCAM1: BioMAP Diversity Plus: LPS Assay for Vascular cell adhesion molecule 1 (VCAM1) Biomarker Activity (AID 2283086). To be noted: primary human HUVEC with PBMC; actives raise or lower the signal. Summed up: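 Human umbilical vein endothelial cells co-cultured with PBMC and stimulated with LPS; VCAM-1 measured by ELISA 24 h after dosing. Bidirectional curve fitting against DMSO baseline; cytotoxicity tracked in parallel by SRB total-protein staining.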

Read-out in assay [15]: CD38, CD38 (gene 952)
In words: BSK_SAg_CD38: BioMAP Diversity Plus: SAg Assay for CD38 Biomarker Activity (AID 2283087). Conditions: primary human HUVEC with PBMC; actives raise or lower the signal. Summed up: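 Human HUVEC plus PBMC co-culture stimulated with superantigen; CD38 measured by ELISA 24 h after chemical dosing. Fluorescence read-out, bidirectional fit against DMSO; cytotoxicity tracked in parallel by SRB and Alamar Blue.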

Read-out in assay [16]: CD40, CD40 (gene 958)
In words: BSK_SAg_CD40: BioMAP Diversity Plus: SAg Assay for CD40 Biomarker Activity (AID 2283088). Conditions: primary human HUVEC with PBMC; actives raise or lower the signal. Summed up: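 Endpoint derived by fitting increases or decreases versus DMSO controls. CD40 is detected by fluorescence ELISA in a human vascular co-culture of endothelium and PBMC at 24 h.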

Read-out in assay [17]: CD69, CD69 (gene 969)
In words: BSK_SAg_CD69: BioMAP Diversity Plus: SAg Assay for CD69 Biomarker Activity (AID 2283089). To be noted: primary human HUVEC with PBMC; actives raise or lower the signal. Summed up: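 Values derive from bidirectional fitting relative to DMSO vehicle. Cells: umbilical vein endothelium plus peripheral blood mononuclear cells, treated 24 h before fluorescent ELISA for CD69.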

Read-out in assay [18]: Monocyte Chemoattractant Protein-1 (MCP1), CCL2 (gene 6347)
In words: BSK_SAg_MCP1: BioMAP Diversity Plus: SAg Assay for Monocyte Chemoattractant Protein-1 (MCP1) Biomarker Activity (AID 2283090). To be noted: primary human HUVEC with PBMC; actives raise or lower the signal. Summed up: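 MCP-1 levels in the endothelial–PBMC SAg co-culture were quantified by ELISA at 24 h post-dosing; both increases and decreases versus DMSO scored. Cytotoxicity monitored by SRB total protein in parallel cultures.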

Read-out in assay [19]: E-selectin (Homo sapiens) (UniProt P16581)
In words: BSK_SAg_Eselectin: BioMAP Diversity Plus: SAg Assay for Eselectin Biomarker Activity (AID 2283091). To be noted: primary human HUVEC with PBMC; actives raise or lower the signal. An outline of the steps: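 Endpoint values derive from bidirectional fitting relative to DMSO, using ELISA-measured E-selectin in a human vascular co-culture (umbilical vein endothelium plus PBMC) sampled 24 h after dosing.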

Active and inactive are the calls of the source. The calls were made as follows: active = hit-call score of the fitted dose curve at least 0.9, where 1 is the maximum; inactive = score below 0.9.

Tumor necrosis factor (Homo sapiens), sequence (P01375 whole entry, looked up): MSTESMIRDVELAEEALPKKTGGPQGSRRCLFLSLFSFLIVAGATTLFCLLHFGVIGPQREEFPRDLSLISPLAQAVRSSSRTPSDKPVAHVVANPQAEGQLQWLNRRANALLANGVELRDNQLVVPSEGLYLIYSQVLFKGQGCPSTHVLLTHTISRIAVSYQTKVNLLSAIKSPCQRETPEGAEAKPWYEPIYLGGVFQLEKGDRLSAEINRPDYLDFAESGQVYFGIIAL
E-selectin (Homo sapiens), sequence (P16581 whole entry, looked up): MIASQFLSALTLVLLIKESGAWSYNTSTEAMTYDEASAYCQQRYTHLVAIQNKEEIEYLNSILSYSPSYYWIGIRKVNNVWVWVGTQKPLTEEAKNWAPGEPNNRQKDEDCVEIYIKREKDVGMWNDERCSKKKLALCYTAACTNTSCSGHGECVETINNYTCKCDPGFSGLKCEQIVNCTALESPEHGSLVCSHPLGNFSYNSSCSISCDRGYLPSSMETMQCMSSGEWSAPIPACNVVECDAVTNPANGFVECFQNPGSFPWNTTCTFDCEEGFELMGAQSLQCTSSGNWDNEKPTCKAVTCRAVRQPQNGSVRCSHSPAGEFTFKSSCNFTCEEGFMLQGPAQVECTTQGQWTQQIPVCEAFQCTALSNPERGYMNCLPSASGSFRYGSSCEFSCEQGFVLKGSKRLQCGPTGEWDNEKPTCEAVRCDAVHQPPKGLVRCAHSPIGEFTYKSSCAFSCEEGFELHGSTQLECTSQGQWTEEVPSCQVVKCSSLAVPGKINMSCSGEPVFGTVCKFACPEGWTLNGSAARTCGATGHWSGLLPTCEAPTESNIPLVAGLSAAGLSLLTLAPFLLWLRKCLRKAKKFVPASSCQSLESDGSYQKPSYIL

For the molecule `O=C(O)c1ccccc1-n1cc(C(=O)O)c(=O)c2cc(Nc3c(F)cc(F)cc3Cl)c(Cl)cc21`, the result in [1], in [2], in [3], in [4], in [5] and in assay [6] was inactive. Besides, the outcome in assay [7], in [8], in [9], in assay [10], in assay [11] and in assay [12] was inactive. Also, the result in [13], in assay [14], in [15], in assay [16], in assay [17] and in assay [18] was inactive. Besides, the result in assay [19] was inactive.
With `C[C@]12CC[C@@H]3c4ccc(O)cc4CC[C@H]3[C@@H]1CC[C@H]2O`, the result in [1], in [2], in [3], in assay [4], in [5] and in assay [6] was inactive. For the same molecule, the result in [8], in assay [10], in [12], in [13], in assay [15] and in [16] was inactive. Moreover, the result in assay [17] and in assay [19] was inactive. Besides, the AC50 in assay [7] is 9.95 µM (active); in assay [9], 14.1 µM (active); in assay [11], 8.61 µM (active); in assay [18], 15.4 µM (active).
`CCN(Cc1cccc(S(=O)(=O)O)c1)c1ccc(C(=C2C=CC(=[N+](CC)Cc3cccc(S(=O)(=O)O)c3)C=C2)c2ccccc2S(=O)(=O)[O-])cc1`: the outcome in assay [1], in [2], in assay [3], in assay [4], in assay [5] and in [6] was inactive. Further, the outcome in [7], in assay [8], in assay [9], in assay [10], in assay [11] and in assay [12] was inactive. The outcome in [13], in [14], in [15], in [16], in [17] and in assay [18] was inactive. In assay [19], the result was inactive.
